# Compound activity from PubChem.
# Rows were chosen to be rich in hits. Some 12% of all compounds tested hit in one or more screens of this group.
# JMJD2A Tudor: JMJD2A Tudor domain (human) inhibition; Potency, µM (top dose mostly 114 µM), inactives show at the highest dose activity change, negative = inhibition, hits mostly inhibitors; AlphaScreen JMJD2A-Tudor / H3K4me3 peptide binding; O75164; 390,000 tested, 4.4% active; note: % is set by controls: 0 for no effect and ±100 for the full control effect; nearly all actives have a fitted effect of over 50% in size
# HP1b binding inh: inhibitors of HP1-beta chromodomain binding to methylated histone tails | AlphaScreen HP1-beta / biotin-H3K9me3 peptide binding | 390,000 tested, 0.56% active | P83916 | Potency, µM (series often up to 114 µM), for the others: at the top dose activity change, negative = inhibition, actives largely listed as inhibitors; note: nearly all actives have a fitted effect of over 70% in size
#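 AlphaScreen: HP1-beta (50 nM) preformed 30 min with biotin-H3(1-18)K9me3 peptide (50 nM) in PBS pH 7.4, 0.01% Tween-20. Compound added for 30 min at RT, then streptavidin donor/nickel chelate acceptor beads (10 ug/mL) for 30 min.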
# G9a block: G9a (human) methyltransferase inhibition; G9a H3K9 monomethylation, AlphaScreen, 2 h; Potency, µM (series often up to 102 µM), for the others: at the highest dose activity, negative = inhibition, actives largely listed as inhibitors; 350,000 tested, 8.8% active; note: % is set by controls: 0 for no effect and ±100 for the full control effect; nearly all actives have a fitted effect of over 75% in size
#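 AlphaScreen read-out: biotin-H3K9 peptide (500 nM) methylation by 20 nM enzyme with 20 uM SAM, 2 h at room temperature after 15 min compound preincubation; anti-monomethyl H3K9 antibody plus donor/acceptor beads, 10 min dark.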
# Sfp inh: Sfp phosphopantetheinyl transferase inhibition. Q9F4F7. Biochemical Sfp PPTase activity, qHTS. Potency, µM, inactives show largest response in the series, negative = inhibition, hits mostly inhibitors. 310,000 tested, 3.5% active. AID 1490;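 note: the enzyme is Sfp with the accession as filed and its product quenches rhodamine fluorescence; 0% = enzyme reaction without inhibitor and -100% = no enzyme wells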
#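 Step 1, compound plus 15 nM Sfp-PPTase, 15 min, room temperature. Step 2, add rhodamine-CoA (5 uM) and BHQ-2-YbbR (12.5 uM). Step 3, read 525/598 nm fluorescence at 0 and 30 min.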
# BAZ2B inh: inhibitors of human BAZ2B bromodomain; Q9UIF8; Potency, µM (titrated, usually from 114 µM), for inactives: at the top dose activity change, negative = inhibition, most hits filed as inhibitors; 360,000 tested, 4.4% active; AlphaScreen BAZ2B-H3K14Ac peptide displacement; note: % is set by controls: 0 for no effect and ±100 for the full control effect; nearly all actives have a fitted effect of over 60% in size
#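 AlphaScreen displacement of biotin-H3(5-23)K14Ac peptide (50 nM final) from BAZ2B (50 nM final) in PBS pH 7.4, 0.01% Tween-20; complex preformed 30 min RT, then compounds (top 110 uM) 30 min RT, beads 20 min dark.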
# Numbers without * were called inactive; ? = inconclusive; nt = not tested or not shown; [ ] = another dose, or the depositor's remark. Calls come from the whole dose curve; as a rule, active = well fitted curve in the direction sought with a large enough effect; inconclusive = small, poorly fitted or top-dose-only effect, or another doubt; inactive = no such curve, though single readings can be large; an effect the other way counts as inactive or inconclusive. Potency is the fitted concentration of half-maximal effect.
SMILES,JMJD2A Tudor,HP1b binding inh,G9a block,Sfp inh,BAZ2B inh
CN(C)S(=O)(=O)c1ccc(NC(=O)CSc2ncnc3ccccc23)cc1,-16%,-4%,?,6%,-5%
CCn1c(=O)cc(C(F)(F)F)[nH]c1=S,-21%,31%,25µM*,79µM*,-13%
CCN(CCCc1ccccc1)CCCc1ccccc1,22µM*,-9%,?,13%,?
Cc1ccc(C(=O)C2=C(O)C(=O)N(Cc3cccnc3)C2c2ccc(Cl)cc2)o1 (stereo not drawn),-14%,-9%,50µM*,-11%,11%
Cc1ccccc1Nc1c(-c2ccc(N3CCOCC3)cc2)nc2ccccn12,28µM*,?,16µM*,nt,18µM*
O=C(NC(=S)Nc1ccccc1)c1csnn1,-17%,19%,15%[59 µM],50µM*,15%
CCOC(=O)c1ccc(NC(=O)Cc2noc3ccc(C)cc23)cc1,-6%,51%,13µM*,nt,-1%
COC(=O)c1ccccc1NC(=O)C(C)n1nc(C)c2c(C)n(-c3ccccc3)nc2c1=O (stereo not drawn),-5%,32%,-16%,-6%,-13%
CC(C)c1ccc(S(=O)(=O)N2CCN(C(=O)c3ccco3)CC2)cc1,-5%,36%,?,-4%,4%
S=c1[nH]nc(-c2ccc(Cl)cc2)n1CCCN1CCOCC1,10µM*,16%,40µM*,13%,6%
Cc1nc2cc3nc(C)sc3cc2s1,-30%,?,7.1µM*,40µM*,-7%
CC1c2cc3c(cc2CCN1CC(=O)Nc1ccc(S(=O)(=O)N2CCCC2)cc1)OCCCO3 (stereo not drawn),-17%,12%,71µM*,1%,?
O=C(NCCOCCn1c(=O)oc2ccccc21)Nc1ccc(F)cc1,-4%,33%,3%[59 µM],nt,-3%
O=C(COC(=O)CNC(=O)c1ccc(Cl)cc1Cl)NC(=O)NCc1ccccc1,0%,42%,56µM*,nt,2%
CC(=O)c1c2c3c(cccc3n(C)c1=O)C(=O)c1ccccc1-2,-27%,48%,18µM*,-2%,?
COc1ccccc1Cn1c(=S)[nH]c2cc(C(=O)NCCN(C)C)ccc2c1=O,-19%,15%,45µM*,-7%,-14%
CCCCOc1ccc(C(=O)NC(=S)Nc2ccc(CN3CCOCC3)cc2)cc1,-14%,15%,-5%,5%,5%
Cc1c(-c2ccccc2)sc2nc[nH]c(=S)c12,-17%,14%,28%,18%,0%
Cc1cccc(NC2=C(NC(=O)c3ccccc3)C(=O)c3ccccc3C2=O)c1,25µM*,50µM*,3.2µM*,20µM*,28µM*
Cc1cc(Nc2cccc(F)c2)n2nc(-c3ccco3)nc2n1,-1%,36%,9%[12.7 µM],nt,-5%
CCC1CCc2sc(C(=O)N(C)CC(=O)Nc3ccc(N4CCOCC4)cc3)cc2C1 (stereo not drawn),-31%,4%,45µM*,nt,-4%
COCCCNC(=S)Nc1cc2oc3ccccc3c2cc1OC,-23%,35%,29%,9%,?
CCCCC(=O)Nc1ccc(C(=O)NNC(=O)CCCOc2ccc(Cl)cc2Cl)cc1,-32%,8%,50µM*,3%,4%
CSc1ccc(N=Nc2c(C)[nH]n(C)c2=O)cc1,25µM*,45µM*,11µM*,-4%,18µM*
O=C(Nc1ncc(Cc2cccc(C(F)(F)F)c2)s1)C1CCCO1 (stereo not drawn),-3%,78%,40%,5%,-19%
SMILES,JMJD2A Tudor,HP1b binding inh,G9a block,Sfp inh,BAZ2B inh
COC(=O)c1cccnc1NC(=S)NC1CCCCC1,-25%,38%,14µM*,-7%,9%
COc1cc(/C=C2\N=C(c3ccccc3)OC2=O)ccc1OC(C)=O,-12%,6%,nt,14%,23%
N#CCSc1nc2ccccc2c(=O)n1CCCC(=O)NCc1ccco1,-16%,16%,-2%[59 µM],7%,-15%
COc1cc(C2c3cc(O)c(OC)cc3CC(C(=O)O)C2CO)ccc1O (stereo not drawn),-17%,-4%,nt,nt,nt
CSCCC1(C(=O)O)NC(c2ccccc2O)C2C(=O)N(C(C)C)C(=O)C21 (stereo not drawn),?,18%,-7%,79µM*,?
COc1cccc(/C=N/NC(=O)C(c2ccncc2)N2CCOCC2)c1 (stereo not drawn),1%,50%,29%[59 µM],6%,2%
Clc1cccc(CNc2nc(-c3cccnc3)nc3ccccc23)c1,?,-14%,45µM*,-29%,?
CCOC(=O)c1cc(NC(=O)c2cc(C)on2)cc(C(=O)OCC)c1,-3%,32%,0%[12.7 µM],4%,10%
N#Cc1cc(Sc2ccccn2)c([N+](=O)[O-])cc1C#N,-4%,24%,9%,56µM*,-3%
